Laboratory results taken from the supplement of paper PMC8699584.
“And” between values parts separate entries of the source, which are not always exact repeats. Equal entries are not always repeated. Structures can show the parent of a compound that is named as a salt. ± gives the standard deviation of the averaged measurements.

Key:
Molm13 = experiment: cell viability relative to DMSO control (bortezomib = 0%); higher = less growth inhibition; conditions: 10 nM; 72 h
Method in brief: (§1)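 Cell viability was assessed by CellTiter-Glo luminescence. Acute myeloid leukemia cells were seeded at 1000 cells per well in 50 µL on a 384-well library of 679 compounds at a single 10 nM dose for 72 h. Per-plate linear regression set DMSO-treated cells at 100% and positive-control-treated cells at 0%.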

Mv4-11 = experiment: as above; conditions: 10 nM; 72 h
Method in brief: as §1

Molecule `CN(C)C(=O)c1cc2cnc(Nc3ccc(N4CCNCC4)cn3)nc2n1C1CCCC1` has a cell viability (Molm13) of 113 ± 12% and a cell viability (Mv4-11) of 113 ± 12%.

For `CNCCNS(=O)(=O)c1cccc2cnccc12` [H-8 (hydrochloride)], the cell viability (Molm13) was 106 ± 12% and the cell viability (Mv4-11) was 108 ± 7.2%.

Molecule `CS(=O)(=O)c1cccc(CNc2nc(Nc3ccc4c(c3)CCC(=O)N4)ncc2C(F)(F)F)c1` has a cell viability (Molm13) of 98.44 ± 0.67% and a cell viability (Mv4-11) of 101 ± 4.3%.

`Cc1cn(-c2cc(NC(=O)c3ccc(C)c(Nc4nccc(-c5cccnc5)n4)c3)cc(C(F)(F)F)c2)cn1` [Nilotinib (AMN-107)] gave a cell viability (Molm13) of 108 ± 9% and a cell viability (Mv4-11) of 112 ± 16%.

`O=S(=O)(c1cccc2cnccc12)N1CCCNCC1` [Fasudil (HA-1077) hydrochloride] showed a cell viability (Molm13) of 91.5 ± 1.8% and a cell viability (Mv4-11) of 104 ± 5%.

Molecule `NCCCNc1ccc(Nc2nccc(Nc3cc(C4CC4)[nH]n3)n2)cc1` has a cell viability (Molm13) of 94.71 ± 0.31% and a cell viability (Mv4-11) of 110 ± 7.2%.

`Cc1[nH]c(/C=C2\C(=O)Nc3ccccc32)c(C)c1CCC(=O)O` [TSU-68 (SU6668, Orantinib)] was tested, and the cell viability (Molm13) was 93.8 ± 2.3% and the cell viability (Mv4-11) was 122 ± 14%.

`N#CC[C@H](C1CCCC1)n1cc(-c2ncnc3[nH]ccc23)cn1` [Ruxolitinib] gave a cell viability (Molm13) of 105 ± 10% and a cell viability (Mv4-11) of 111.1 ± 0.83%.

Work on `C=C(C)[C@@H]1CC[C@]2(C)CC[C@]3(C)[C@H](CC[C@@H]4[C@@]5(C)CC[C@H](O)C(C)(C)[C@@H]5CC[C@]43C)[C@@H]12` [Lupeol] yielded a cell viability (Molm13) of 101 ± 9.8% and a cell viability (Mv4-11) of 94.9 ± 1.2%.

For `Cc1ccc([N+](=O)[O-])cc1S(=O)(=O)N(C)/N=C/c1cnc2ccc(Br)cn12` [PIK-75 (hydrochloride)], the cell viability (Molm13) was 94.7 ± 11% and the cell viability (Mv4-11) was 92.2 ± 7.8%.

`C[C@@H]1O[C@@H](O[C@@H]2[C@@H](O)[C@H](OCCc3ccc(O)c(O)c3)O[C@H](CO)[C@H]2OC(=O)/C=C/c2ccc(O)c(O)c2)[C@H](O)[C@H](O)[C@H]1O` [Verbascoside] was tested, and the cell viability (Molm13) was 89.4 ± 1.9% and the cell viability (Mv4-11) was 91.6 ± 5.3%.

In the case of `N#CC(c1ccnc(NCCc2cccnc2)n1)c1nc2ccccc2s1` (centres undefined), the cell viability (Molm13) is reported as 105 ± 26% and the cell viability (Mv4-11) is reported as 109 ± 28%.

In the case of `Cc1cc(O)c2c(c1)C(=O)c1cccc(O)c1C2=O` [Chrysophanic Acid], the cell viability (Molm13) is reported as 93.1 ± 1.7% and the cell viability (Mv4-11) is reported as 108 ± 12%.

`Fc1ccc(-c2nc3n(c2-c2ccncc2)CCS3)cc1` was tested, and the cell viability (Molm13) was 102.8 ± 0.71% and the cell viability (Mv4-11) was 98.2 ± 4.3%.

`O=c1cc(N2CCOCC2)oc2c1ccc1ccccc12` was tested, and the cell viability (Molm13) was 98.1% and 100% and the cell viability (Mv4-11) was 103% and 110%.

`CC(C)=CCC[C@](C)(O[C@@H]1O[C@H](CO[C@@H]2O[C@H](CO)[C@@H](O)[C@H](O)[C@H]2O)[C@@H](O)[C@H](O)[C@H]1O)[C@H]1CC[C@]2(C)[C@@H]1[C@H](O)C[C@@H]1[C@@]3(C)CC[C@H](O[C@@H]4O[C@H](CO)[C@@H](O)[C@H](O)[C@H]4O)C(C)(C)[C@@H]3CC[C@]12C` [Gypenoside XVII] showed a cell viability (Molm13) of 95.8 ± 9.3% and a cell viability (Mv4-11) of 102 ± 7%.

For `Cc1cc(C)c(/C=C2\C(=O)Nc3ccccc32)[nH]1` [Semaxanib (SU5416)], the cell viability (Molm13) was 82.4 ± 11% and the cell viability (Mv4-11) was 98 ± 16%.

`CC(C)(C#N)c1ccc(N2C(=O)OCc3cnc4ccc(-c5cnc6ccccc6c5)cc4c32)cc1` was tested, and the cell viability (Molm13) was 93.6 ± 11% and the cell viability (Mv4-11) was 102 ± 9.2%.

`COc1cc2nccc(Oc3ccc(NC(=O)NC4CC4)c(Cl)c3)c2cc1C(N)=O` [Lenvatinib (E7080)] was tested, and the cell viability (Molm13) was 112 ± 6.8% and the cell viability (Mv4-11) was 123 ± 14%.

`O=C(NCCO)c1cccc(-c2cc(Nc3ccc(OC(F)(F)F)cc3)ncn2)c1` gave a cell viability (Molm13) of 98.72 ± 0.31% and a cell viability (Mv4-11) of 107 ± 3.3%.

`CCN(CC)CCNC(=O)c1c(C)[nH]c(/C=C2\C(=O)Nc3ccc(F)cc32)c1C` [Sunitinib] showed a cell viability (Molm13) of 111 ± 26% and a cell viability (Mv4-11) of 117 ± 4.9%.

For `O=C(O)c1cc(NCc2cc(O)ccc2O)ccc1O` [Lavendustin C], the cell viability (Molm13) was 111 ± 13% and the cell viability (Mv4-11) was 104 ± 1.9%.

With `CC(C)(C)n1nc(Cc2cccc3ccccc23)c2c(N)ncnc21` the cell viability (Molm13) was 106 ± 29% and the cell viability (Mv4-11) was 106 ± 3%.

In the case of `C=CC(=O)Nc1cc2c(Nc3ccc(F)c(Cl)c3)ncnc2cc1OCCCN1CCOCC1` [Canertinib dihydrochloride], the cell viability (Molm13) is reported as 101 ± 3.2% and the cell viability (Mv4-11) is reported as 111 ± 6.1%.

Molecule `CNC(=O)c1ccc(Nc2ncc(C(F)(F)F)c(NCc3nccnc3N(C)S(C)(=O)=O)n2)cc1` has a cell viability (Molm13) of 90.2 ± 16% and a cell viability (Mv4-11) of 99.5 ± 3.4%.

Work on `C=CC(=O)Nc1cccc(C)c1Nc1ncc2cc(-c3c(Cl)c(OC)cc(OC)c3Cl)ccc2n1` yielded a cell viability (Molm13) of 112 ± 22% and a cell viability (Mv4-11) of 112 ± 1.2%.

`CN1CC[C@H](c2c(O)cc(O)c3c(=O)cc(-c4ccccc4Cl)oc23)[C@H](O)C1` [Flavopiridol (Alvocidib) hydrochloride] was tested, and the cell viability (Molm13) was 113.8 ± 0.38% and the cell viability (Mv4-11) was 100 ± 3.2%.

In the case of `O=c1ccc2ccc(O)c(O)c2o1` [Daphnetin], the cell viability (Molm13) is reported as 100 ± 4.2% and the cell viability (Mv4-11) is reported as 109 ± 12%.

Work on `Cc1cc(CN2CCN(c3c(Br)cnc4nc(-c5ccc(N6CCN(C)CC6)cc5)[nH]c34)CC2)no1` yielded a cell viability (Molm13) of 85.6 ± 1.8% and a cell viability (Mv4-11) of 95.3 ± 3.4%.

With `CN(c1ccccc1CNc1nc(Nc2ccc3c(c2)CC(=O)N3)ncc1C(F)(F)F)S(C)(=O)=O` the cell viability (Molm13) was 112 ± 25% and the cell viability (Mv4-11) was 96.4 ± 15%.

`O=C(NCc1cccc(O)c1)c1cc2cc(F)ccc2[nH]1` gave a cell viability (Molm13) of 113 ± 3.2% and a cell viability (Mv4-11) of 114 ± 1.2%.

`CN1CCN(Cc2ccc(-c3cnc4[nH]cc(-c5ccc6[nH]ccc6c5)c4c3)cc2)CC1` showed a cell viability (Molm13) of 109 ± 33% and a cell viability (Mv4-11) of 121 ± 31%.

`O=C1NC(=O)C(=Cc2ccc(-c3ccc(F)cc3)o2)S1` (stereo in doubt) gave a cell viability (Molm13) of 106 ± 12% and a cell viability (Mv4-11) of 108 ± 13%.

For `Oc1ccc(Nc2nc(-c3ccc(Cl)cc3)cs2)cc1`, the cell viability (Molm13) was 99.73 ± 0.67% and the cell viability (Mv4-11) was 105.24 ± 0.067%.

`CC(C)(C)n1nc(-c2cccc3ccccc23)c2c(N)ncnc21` showed a cell viability (Molm13) of 95.9 ± 9.6% and a cell viability (Mv4-11) of 110 ± 10%.

For `Cn1cc(-c2cnn3c(N)c(Br)c([C@@H]4CCCNC4)nc23)cn1`, the cell viability (Molm13) was 92.5 ± 4.6% and the cell viability (Mv4-11) was 104 ± 4.8%.

For `CC(C)c1cnc(NC(=O)Cc2ccccc2)s1`, the cell viability (Molm13) was 92.8 ± 37% and the cell viability (Mv4-11) was 98.7 ± 9.3%.

`Cc1ccc(F)c(NC(=O)Nc2ccc(-c3cccc4[nH]nc(N)c34)cc2)c1` was tested, and the cell viability (Molm13) was 72.2 ± 9.9% and the cell viability (Mv4-11) was 97.7 ± 10%.

For `CN1CCN(c2ccc(C(=O)Nc3n[nH]c4ccc(Cc5cc(F)cc(F)c5)cc34)c(NC3CCOCC3)c2)CC1` [Entrectinib], the cell viability (Molm13) was 87.5 ± 7% and the cell viability (Mv4-11) was 104 ± 24%.

For `CC(C)c1ccc2c(c1)CC[C@@H]1[C@@](C)(CN)CCC[C@@]21C` [Leelamine (hydrochloride)], the cell viability (Molm13) was 101.6 ± 0.018% and the cell viability (Mv4-11) was 96.46 ± 0.32%.

For `C[C@@H]1O[C@@H](Oc2cc(O)c3c(=O)c(O[C@@H]4O[C@@H](C)[C@H](O)[C@@H](O)[C@H]4O)c(-c4ccc(O)cc4)oc3c2)[C@H](O)[C@H](O)[C@H]1O` [Kaempferitrin], the cell viability (Molm13) was 114 ± 10% and the cell viability (Mv4-11) was 105 ± 3.1%.

Molecule `CN1CCCN(C(=O)c2cccc(-c3ccc(/C=C4/C(=O)Nc5ccc(Cl)cc54)o3)c2)CC1` has a cell viability (Molm13) of 127 ± 13% and a cell viability (Mv4-11) of 120 ± 2.9%.

Molecule `C=CC(=O)Nc1cccc(Nc2nc(Nc3ccc(Oc4ccnc(C(=O)NC)c4)cc3)ncc2F)c1` has a cell viability (Molm13) of 114 ± 24% and a cell viability (Mv4-11) of 108 ± 9.3%.

With `CCN(CC)CCNC(=O)c1c(C)[nH]c(/C=C2\C(=O)Nc3ccc(F)cc32)c1C` [Sunitinib (malate)] the cell viability (Molm13) was 50.3 ± 5.7% and the cell viability (Mv4-11) was 63.4 ± 1.2%.

Molecule `Nc1nc2cc(-c3ccc4ncc(C(=O)N5CCOCC5)n4c3)ccc2o1` has a cell viability (Molm13) of 98.5 ± 2.2% and a cell viability (Mv4-11) of 105 ± 16%.

`Cn1c(=O)n(-c2ccc(C(C)(C)C#N)cc2)c2c3cc(-c4cnc5ccccc5c4)ccc3ncc21` [BEZ235 (NVP-BEZ235, Dactolisib)] was tested, and the cell viability (Molm13) was 113 ± 7.9% and the cell viability (Mv4-11) was 102 ± 6.4%.

`CNC(=O)c1ccccc1Nc1nc(Nc2ccc(N3CCOCC3)cc2OC)ncc1Cl` gave a cell viability (Molm13) of 90.55 ± 0.19% and a cell viability (Mv4-11) of 109 ± 5.5%.

For `COc1cc(N2CCN(C)CC2)ccc1Nc1nccc(-c2cn(C)c3cnccc23)n1`, the cell viability (Molm13) was 118 ± 3.1% and the cell viability (Mv4-11) was 117 ± 7%.

`C#Cc1cccc(Nc2ncnc3cc(OCCOC)c(OCCOC)cc23)c1` [Erlotinib] gave a cell viability (Molm13) of 102 ± 6.9% and a cell viability (Mv4-11) of 102 ± 10%.

For `COc1cc(Nc2nc3ccccc3nc2NS(=O)(=O)c2ccc(NC(=O)c3ccc(C)c(OC)c3)cc2)cc(OC)c1`, the cell viability (Molm13) was 107 ± 25% and the cell viability (Mv4-11) was 116.8 ± 0.41%.

Molecule `O=C(O)c1c[nH]c2c(ccc3ccccc32)c1=O` has a cell viability (Molm13) of 87 ± 11% and a cell viability (Mv4-11) of 106 ± 6.8%.

In the case of `CC(=O)c1c(C)c2cnc(Nc3ccc(N4CCNCC4)cn3)nc2n(C2CCCC2)c1=O`, the cell viability (Molm13) is reported as 89.3% and 111% and the cell viability (Mv4-11) is reported as 105% and 111%.
